# Screens as filed in PubChem.
# USP30 block – inhibitors of human USP30 deubiquitinase; Ubiquitin carboxyl-terminal hydrolase 30 (Homo sapiens), Q70CQ3; purified USP30, Ub-rhodamine cleavage fluorescence; inhibition, % at 25 µM; 47,000 tested, 5.3% active; AID 1645860, 2021
# USP17 block – inhibitors of human USP17 deubiquitinase | purified USP17, Ub-rhodamine cleavage fluorescence, 3 h | Ubiquitin carboxyl-terminal hydrolase 17-like protein 5 (Homo sapiens), A8MUK1 | 47,000 tested, 6.5% active | inhibition, % at 50 µM
# * = called active by the depositor; i = inactive; . = not tested or not shown. Hits are enriched below; roughly 9.6% of the tested compounds scored in any of these assays. Cut-off read from the data, not from the text of the source: active = inhibition above about 30%; inactive = the rest.
SMILES,USP30 block,USP17 block
COCCCNC(=O)c1ccc(Cn2c(=O)c3ccccc3n(CC(=O)NCc3ccco3)c2=O)cc1,-5,-34
CCCc1nc(C2CN(Cc3cnc(C)s3)CCO2)n[nH]1 (stereo not drawn),-21,-7
Cc1cc(O)c2c3c(c(O)c4c(c13)O[C@@H](C)C4(C)C)C(=O)C2=O,0,83*
Cc1ccccc1NS(=O)(=O)c1cc2[nH]c3c(c2cc1C)C(=O)CCC3,69*,58*
COc1ccc(C(=O)N(Cc2ccc(C)cc2)Cc2ccco2)cc1,34*,33*
O=C(c1cscn1)N1CCCC(c2ccnc3ncnn23)C1 (stereo not drawn),25,18
CCOc1ccc(NC(=O)Cn2cnc(S(=O)(=O)N3CCc4ccccc43)c2)cc1,11,80*
O=C(/C=C/c1ccccc1)Nc1cc(S(=O)(=O)Nc2cccc(Cl)c2)ccc1Cl,-12,6
COc1ccc(CCN2C[C@@]34CN(C(=O)C5CCC5)C[C@@H](C[C@@H]3S2(=O)=O)O4)cc1,21,12
COCCN1C(=O)c2ccccc2C(C(=O)Nc2ccc3c(c2)OCO3)C12CCCC2 (stereo not drawn),9,45*
CCc1nc(SCC(=O)Nc2cc(C)ccc2OC)c2oc3ccccc3c2n1,42*,41*
COCCN1[C@H]2CCN(Cc3cnn(C)c3)CC[C@@H]2Oc2ccccc2S1(=O)=O,-70,-25
CC(OC(=O)c1cccc(S(=O)(=O)N2CCCCC2)c1)C(=O)NC1CCCC1 (stereo not drawn),-7,-6
O=c1[nH]c2c(cc1CNc1ccc(Cl)cc1)c(-c1cccc(F)c1)nn2-c1ccccc1,-62,38*
CC1(c2ncc(CN3CCN(c4ccccn4)CC3)cn2)CCCCO1 (stereo not drawn),-9,2
Cn1c(CCN2CCCCC2)nc2cc(NC(=O)c3ccc(Cl)cc3)ccc21,-17,33*
O=C(COc1ccc(Cl)cc1)N1CCc2[nH]nc(-c3ccc(Cl)cc3)c2C1,33*,23
O=C(NC1CCN(Cc2ccccc2)CC1)c1cc(-c2cccnc2)n[nH]1,.,-5
Cc1ccc(C(=O)CCC(=O)OCC(=O)c2ccc3[nH]c(=O)[nH]c3c2)cc1,34*,55*
Cc1cc(C)cc(NC(=O)c2cccc(-c3noc(C)n3)c2)c1,-2,-7
COc1ccccc1NS(=O)(=O)c1ccc(-c2cc(C)[nH]n2)s1,16,3
N#Cc1c(-c2ccc3c(c2)OCO3)ccn2nc(-c3ccco3)nc12,-174,-1
CCOC(=O)c1cc(-c2ccccc2)sc1NC(=O)c1cccc(Cl)c1,22,13
CS(=O)(=O)c1ccc(Cl)c(NC(=O)COC(=O)c2ccc3[nH]c4c(c3c2)CCCC4)c1,35*,.
Cc1ccc(CNC(=O)CCCn2c(=O)c3ccccc3n(Cc3cccc(F)c3)c2=O)cc1,-1,39*
SMILES,USP30 block,USP17 block
CCN1CC2(CC1=O)CN(C(=O)C(C)C)CCN(S(=O)(=O)c1ccccc1)C2 (stereo not drawn),18,2
O=C(CSc1nc2cc(S(=O)(=O)Nc3cccc(Cl)c3)ccc2o1)NC1CC1,-9,-10
Cc1ccc(NC(=O)Cc2nnc3c(-c4nc(C5CC5)no4)cccn23)cc1F,-21,10
O=C(Nc1ccc(-n2cccc2)cc1)c1ccc(F)cc1,28,12
c1ccc(CCNc2nn3c(-c4cccnc4)cnc3s2)nc1,23,5
O=C(Nc1ccccc1C(=O)OCc1cc(=O)n2ccsc2n1)c1ccc(F)cc1,-188,-8
CC1=C(c2ccc(C)c(C)c2)S(=O)(=O)NC1=NCC(=O)NCc1ccccc1,.,28
O=C(Cc1ccc(-n2c(=O)[nH]c3ccccc3c2=O)cc1)N1CCN(c2ccccc2)CC1,0,12
O=C(c1ccccc1F)N1CCC(c2nc3ccccc3o2)CC1,-131,-31
O=C(NCc1ccccc1)c1cc2occc2c(Nc2ccc(F)cc2)n1,-17,1
COc1ccc2nc(N3CC(C(=O)Nc4ccc(C(N)=O)cc4)C3)sc2c1,62*,65*
O=[N+]([O-])c1ccc2[nH]cc(S(=O)(=O)Nc3ccc(Cl)cc3)c2c1,4,-7
Cc1cc(NC(=O)c2ccc(C(F)(F)F)cc2)no1,40*,13
CC(C)CNC(=O)CN1CCC2(CCC1=O)NC(=O)c1ccccc1O2 (stereo not drawn),11,11
CN(Cc1ccccc1)C(=O)Cn1cnc2c(cnn2C)c1=O,-4,1
O=C(CC1SCCNC1=O)Nc1ccc2ccccc2c1 (stereo not drawn),6,1
O=C(Nc1ccc(N2CCC(n3cccc3)CC2)cc1)c1ccccc1,2,0
Cc1cc(NC(=O)Cn2c(=O)n(CCCC(=O)NC3CCCC3)c(=O)c3cc(Cl)ccc32)n[nH]1,0,-6
Cc1c(CC(=O)NCC(=O)O)c(=O)oc2cc3c(cc12)CCC(C)(C)O3,4,10
Cc1c(CC(=O)NCC(C)C)c(=O)oc2cc3c(cc12)CCC1(CCCCC1)O3,-105,36*
COc1cccc(C(=O)NCC(=O)Nc2nc3ccccc3[nH]2)c1,21,59*
